Measurements taken from PubChem BioAssay (NCI).
Where “and” joins values, the source holds several entries; their conditions need not be identical. Equal entries are not always repeated. This is part of a sample that, as a whole, favours compounds with a hit. Of some 79,000 tested, about 15% had one in any assay. A structure can be active in one record and inactive in another. Calls of active or inactive are those of the source. Cut-off read from the data, not from the text of the source: active = growth inhibition above about 70%; inactive = the rest. Where a SMILES comes first, the peptide text is derived from it.

Test: NCI Yeast Anticancer Drug Screen. Data for the cln2 rad14 strain (AID 165);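 note: 0% = growth equal to vehicle treated cultures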
Settings: S. cerevisiae cln2 rad14 strain, at 50.0 µM (retest, dose inferred, filed as 5.0), stronger effect = higher value
Summary of the method: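 Yeast strain cln2 rad14, bearing defects in cell cycle control and DNA repair, serves as the test system; values reflect growth inhibition compared with vehicle.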

Compound | growth inhibition
C=C[C@]1(C)C=C2C(O)CC3C(C)(C)CCC[C@]3(CO)C2CC1 (some centres not stated) | 99% (active)
c1ccc(-c2cnc(-c3ccc(-c4ncc(-c5ccccc5)o4)cc3)o2)cc1 | -10% (inactive)
Nc1ccc2c(ccc3ccc4ccccc4c32)c1 | 96% (active)
O/N=C(\CC(O)(C(F)(F)F)C(F)(F)F)c1cccc(Cl)c1 | 95% (active)
CC(=O)OC1CCC2(C)C(CCC3C4CCC(OC(C)=O)C4(C)CCC32)O1 (configuration not stated) | 41% (inactive)
Cc1[nH]c2ccccc2c1C1Cc2ccccc2N1 (configuration not stated) | 6% (inactive) and 29% (inactive)
COc1ccc(C2c3cc4c(cc3OC(NNC(N)=O)C2C)OCO4)cc1 (configuration not stated) | 95% (active)
Oc1ccc(C(O)(c2ccccc2)c2ccccc2)cc1 | 63% (inactive) and 90% (active)
COc1ccc(CC(=O)c2ccc(O)cc2O)cc1 | 76% (active)
COC(=O)C#CC(=O)OC | 96% (active)
O=C1OC2=C(c3ccccc3)CCCC2C1=O (configuration not stated) | 94% (active)
CC(C)C(NC(=O)C(N)CCC(=O)O)C(=O)O (stereo not drawn) (H-Glu-Val-OH; configuration not given here) | 7% (inactive)
CC1(C)CC(=O)C2=C(C1)OC1=C(CC(C)(C)CC1=O)C2c1ccccc1Cl (configuration not stated) | 33% (inactive)
O=C(CC(=O)CC(O)(c1ccccc1)c1ccccc1)CC(=O)c1ccccc1 | 94% (active)
O=Nc1ccc(C=C2C(=O)C=CC2=O)cc1 | 98% (active)
C[N+]1(Cc2ccc(Cl)c(Cl)c2)CCCC1C1CCCN(Cc2ccc(Cl)c(Cl)c2)C1 (configuration not stated) | 27% (inactive)
C[C@H]1CC[C@H]([C@@H](C)[C@H]2[C@@H](O)C[C@H]3[C@@H]4CC[C@H]5C[C@@H](O)CC[C@]5(C)[C@H]4CC[C@]23C)NC1 | 97% (active) and 60% (inactive)
CCOP(=O)(OCC)C(C)(CC)NC(=O)C(C(F)(F)F)C(F)(F)F (configuration not stated) | 24% (inactive)
[N-]=[N+]=NC(=O)Nc1cccc(C(F)(F)F)c1 | 99% (active)
NC(C/[N+]([O-])=N/O)C(=O)O (configuration not stated) | -28% (inactive)
NC(=O)N/N=C/c1ccc([N+](=O)[O-])o1 | 16% (inactive)

Same assay, conditions: S. cerevisiae cln2 rad14 strain, at 50.0 µM, stronger effect = higher value

Compound | growth inhibition
Cc1cccc(Cc2ccccc2Cl)c1O | 98.6% (active)
OC1CN(Cc2ccccc2)C[C@@H]1O (some centres not stated) | 59.6% (inactive)
BrC(c1cccc2ccccc12)c1cccc2ccccc12 | 92.8% (active)
COc1nc(NC2OC(CO)C(O)C(O)C2O)c(Cl)c(=O)n1C (configuration not stated) | 69.3% (inactive)
O=S(=O)(CC(Cl)c1ccccc1)c1nc2ccccc2s1 (configuration not stated) | 43.2% (inactive)
CCCCCCCCCCCCOS(=O)(=O)O | 1% (inactive) and 98.4% (active) and 7.2% (inactive)
O=C(NNc1ccnc2cc(Cl)ccc12)/C(=C/c1ccc2c(c1)OCO2)NC(=O)c1ccccc1 | 79.7% (active)
O=C(CCN1CCN2c3ccccc3CCC2C1)c1ccc(F)cc1 (configuration not stated) | 93.5% (active) and 22.4% (inactive)
CC1C[C@]2(C)C(=O)Nc3ccccc3[C@@H]2Nc2ccccc21 (some centres not stated) | 89.5% (active)
Nc1nc(=S)c2ncn(C3OC(CO)C(O)C3O)c2[nH]1 (configuration not stated) | 4.9% (inactive) and 96.8% (active)
O=C(O)c1c2ccccc2nc2[nH]c(=O)[nH]c(=O)c12 | 62.9% (inactive) and -0.85% (inactive)
N#Cc1c(/N=C/c2ccccc2Cl)sc2c1CCC2 | 4.2% (inactive)
CCC1=C(C)/C(=C/c2[nH]c(C)c(CC)c2C)N=C1C | 18.6% (inactive) and -57.5% (inactive)
O=C(O)c1ccccc1C(=O)O | 21.1% (inactive) and 54.1% (inactive)
Cc1cc(C)nc(NS(=O)(=O)c2ccc(Nc3c4ccccc4nc4c(C(=O)NCCCN(CCO)CCO)cccc34)cc2)n1 | 74.3% (active)
CCCCCCCCCCCCCCCCCCOCC(COP(=O)([O-])OCC[N+](C)(C)C)OC (configuration not stated) | 88.2% (active) and 9.5% (inactive)
S=c1nc[nH]c2[nH]ccc12 | 48% (inactive)
C=C[C@]1(C)C=C2C(O)CC3C(C)(C)CCC[C@]3(CO)C2CC1 (some centres not stated) | 99.3% (active)
c1ccc(-c2cnc(-c3ccc(-c4ncc(-c5ccccc5)o4)cc3)o2)cc1 | 91% (active)
Nc1ccc2c(ccc3ccc4ccccc4c32)c1 | 95.5% (active)
O/N=C(\CC(O)(C(F)(F)F)C(F)(F)F)c1cccc(Cl)c1 | 89% (active)
